Test system: LEGO organoid PT (PTEN-/-; TP53-/-)
Test: bioluminescence (viable cell) signal fold change after vs before treatment, normalised to DMSO (ratio); higher = more tumour cell growth / less inhibition
Details: 10 µM; treatment time 6 days
Experimental: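 Luc2-labelled iPSC-derived glioblastoma-like organoids (LEGOs, genotypes PT = PTEN-/-;TP53-/-, PTCC = plus CDKN2A/B-/-, PTN = plus NF1-/-) were treated with 10 uM drug for 6 days (applied every other day) at 37 C. Bioluminescence imaging was done before treatment and 2 days after the last dose. BLI signals were normalised to the DMSO control on the same day and then to the pre-treatment signal (N=3).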

Structure (SMILES) | bioluminescence
CC(C)c1cccc(C(C)C)c1O [Propofol] | 1.34
Cc1n[nH]cc1-c1cc2[nH]c([C@@H]3CC4CCN3CC4)nc(=O)c2s1 [Simurosertib] | 1.6
CCN(C)C(=O)Oc1cccc([C@H](C)N(C)C)c1.O=C(O)[C@H](O)[C@@H](O)C(=O)O [Rivastigmine tartrate] | 2.08
CCC1(c2ccc(N)cc2)CCC(=O)NC1=O (configuration not stated) [Aminoglutethimide] | 0.724
CC(C)C[C@H]1C(=O)N2CCC[C@H]2[C@]2(O)O[C@](NC(=O)[C@@H]3C[C@@H]4c5cccc6[nH]cc(c56)C[C@H]4N(C)C3)(C(C)C)C(=O)N12.CC(C)[C@@]1(NC(=O)[C@@H]2C[C@@H]3c4cccc5[nH]cc(c45)C[C@H]3N(C)C2)O[C@@]2(O)[C@@H]3CCCN3C(=O)[C@H](Cc3ccccc3)N2C1=O.CC(C)[C@H]1C(=O)N2CCC[C@H]2[C@]2(O)O[C@](NC(=O)[C@@H]3C[C@@H]4c5cccc6[nH]cc(c56)C[C@H]4N(C)C3)(C(C)C)C(=O)N12.CCC(C)[C@H]1C(=O)N2CCC[C@H]2[C@]2(O)O[C@](NC(=O)[C@@H]3C[C@@H]4c5cccc6[nH]cc(c56)C[C@H]4N(C)C3)(C(C)C)C(=O)N12.CS(=O)(=O)O [Dihydroergotoxine mesylate] | 0.998
COc1ccc(C(CN(C)C)C2(O)CCCCC2)cc1.Cl (configuration not stated) [Venlafaxine hydrochloride] | 0.615
NCC(CC(=O)O)c1ccc(Cl)cc1 (configuration not stated) [Baclofen] | 0.694
CCOC(=O)c1cncn1[C@H](C)c1ccccc1 [Etomidate] | 1.09
CCN(C)C(=O)Oc1cccc([C@H](C)N(C)C)c1 [Rivastigmine] | 1.31
Cl.Cn1c(CCCC(=O)O)nc2cc(N(CCCl)CCCl)ccc21 [Bendamustine hydrochloride] | 0.772
CN[C@@H]1C[C@H]2O[C@@](C)([C@@H]1OC)n1c3ccccc3c3c4c(c5c6ccccc6n2c5c31)C(=O)NC4 [Staurosporine] | 0.0178
O=C(O)CCCc1ccc(N(CCCl)CCCl)cc1 [Chloroambucil] | 1.03
NCC1(CC(=O)O)CCCCC1 [Gabapentin] | 1.08
COc1cc2c(cc1OC)[C@@H]1CC(=O)[C@@H](CC(C)C)CN1CC2.COc1cc2c(cc1OC)[C@H]1CC(=O)[C@H](CC(C)C)CN1CC2 [Tetrabenazine] | 0.657
CC[C@@H](C(N)=O)N1CCCC1=O [Levetiracetam] | 0.803
CN(C)C(=O)Oc1ccc[n+](C)c1.[Br-] [Mestinon] | 0.942
Cc1cccc([C@H](C)c2cnc[nH]2)c1C.Cl [Dexmedetomidine HCl] | 0.872

— the supplement of paper PMC10811239
